In PubChem BioAssay AID588382 (National Center for Advancing Translational Sciences (NCATS), 2011):
Out of some 1,300 compounds screened, about 150 (12%) were called active. Inconclusive results (about 30%) are left out. The sample holds actives, similar compounds and a random draw of the others, so the mix is not that of the screen. Unmarked numbers belong to inactive results. Calls come from the whole dose curve; as a rule, active = well fitted cell-killing curve with a large enough effect; inconclusive = small, poorly fitted or top-dose-only effect, or effect the other way; inactive = flat fitted curve, though single readings scatter.

Test: qHTS of small molecules that selectively kill Giardia lamblia: Hit Validation in HepG2 cytotox;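 note: compound exposure lasted overnight at 37 deg C; nearly all actives have a fitted effect of over 55% in size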;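 for activity change, negative = cytotoxicity: viability measured as cellular ATP by ATPLite luminescence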
Settings: cell viability; Potency: HepG2 cytotoxicity; series mostly up to 38.3 µM; activity change, negative = cytotoxicity: at the top concentration
Summary of the method: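 HepG2 cells seeded and incubated overnight at 37 deg C, then 23 nL compound added by pintool and incubated overnight at 37 deg C. Viability read as ATP luminescence with ATPLite after 15 min at room temperature.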
% is set by controls: 0 for no effect and ±100 for the full control effect; potency is the fitted concentration of half-maximal effect.

| Compound | activity change, negative = cytotoxicity [%] | Potency |
| --- | --- | --- |
| COC(=O)c1ccc2cc(OC)cc([N+](=O)[O-])c2n1 | 11.5 | – |
| O=C(Nc1ccc(Cc2ccncc2)cc1)c1ccc([N+](=O)[O-])o1 | – | 6.56 µM (active) |
| Cc1cc(C)nc(N/N=C/c2ccc(Cl)cc2)n1 | 5.19 | – |
| O=[N+]([O-])C(/C=C(/Cl)[N+](=O)[O-])=C(N1CCCCC1)N1CCCCC1 | 4.13 | – |
| O=C(Nc1nc(-c2cccs2)cs1)c1ccc([N+](=O)[O-])o1 | – | 1.85 µM (active) |
| Cc1ccc(CN=c2c([N+](=O)[O-])nn(-c3cccc(C)c3)n2O)cc1 | 9.21 | – |
| Cn1cc([N+](=O)[O-])c(C(=O)Nc2sc3c(c2C#N)CCC3)n1 | – | 2.33 µM (active) |
| Cc1ccc(-c2csc(NC(=O)c3ccc([N+](=O)[O-])o3)n2)cc1 | – | 11.7 µM (active) |
| O=[N+]([O-])c1nn(-c2ccc3c(c2)OCCO3)n(O)c1=NC1CCCCC1 | -2.04 | – |
| Cc1ccc(-c2[nH][nH]c(=O)c(=O)c2N=Nc2ccccc2)cc1 | 2.65 | – |
| COc1ccccc1-n1cc2c([N+](=O)[O-])cc([N+](=O)[O-])cc2n1 | 11.2 | – |
| O=[N+]([O-])c1nn(-c2ccc(Cl)cc2)n(O)c1=NCc1ccncc1 | 15.3 | – |
| O=c1cc[nH]c2ccc([N+](=O)[O-])cc12 | 22.3 | – |
| Cc1onc(NC(=O)c2ccc([N+](=O)[O-])o2)c1Br | -10.9 | – |
| CC1=NN(c2nc3ccccc3[nH]2)C(=O)/C1=C/N(C)C | – | 0.927 µM (active) |
| CN(C(=O)CSc1nc2ccccc2c(=O)n1-c1ccc(F)cc1)C1CCS(=O)(=O)C1 (stereo unspecified) | 0.691 | – |
| O=[N+]([O-])c1cc(C(F)(F)F)ccc1Oc1cccnc1[N+](=O)[O-] | 13.1 | – |
| COC(=O)Nc1nc2ccc(SC(C)C)cc2[nH]1 | 29 | – |
| COc1ccc(C(=O)CC(SCC(NC(C)=O)C(=O)O)c2ccc(Cl)cc2)cc1OC (stereo unspecified) | 21.9 | – |
| O=C(O)c1cc2ccccc2c(N=Nc2cccnc2)c1O | 17.4 | – |
| Cc1cc([N+](=O)[O-])nn1Cc1ccc(F)cc1 | -0.393 | – |
| CCCSc1ccc2nc(NC(=O)OC)[nH]c2c1 | 4.95 | – |
| CC(=O)c1c(C)n([O-])c2ccc(C)cc2[n+]1=O | 6.07 | – |
| Cc1ccccc1N1CCN(Cc2ccc([N+](=O)[O-])o2)CC1 | -15.2 | – |
| [O-][n+]1c2ccccc2c2n1CCCN=C2c1ccc(Cl)cc1 | 7.31 | – |
| O=C1C(c2ccncc2)=C(O)c2ccccc21 | – | 5.85 µM (active) |

| Compound | activity change, negative = cytotoxicity [%] | Potency |
| --- | --- | --- |
| COc1ccc(C(=O)c2c3ccc(C(F)(F)F)cc3[n+]([O-])n2CCCN)cc1 | 17.3 | – |
| N#Cc1c(Nc2ccccc2)[n+]([O-])c2ccc(Cl)cc2[n+]1[O-] | – | 3.29 µM (active) |
| O=C(N/N=C/c1ccc([N+](=O)[O-])o1)c1cn(-c2ccccc2)nc1-c1ccc(F)cc1 | 8.98 | – |
| COc1ccc(-n2c(C)cc(C(=O)COc3ccc(C)nc3[N+](=O)[O-])c2C)cc1 | 0.437 | – |
| CCOC(=O)C1=C(C)NC(=O)NC1c1ccc([N+](=O)[O-])o1 (stereo unspecified) | 8.82 | – |
| COc1cc(N=Nc2c(C)n(C)n(-c3ccccc3)c2=O)ccc1N | 0.604 | – |
| Cc1cc(C)cc(N=c2c([N+](=O)[O-])nn(-c3cccc(Cl)c3)n2O)c1 | 17.1 | – |
| O=C(NCc1ccco1)c1ccc([N+](=O)[O-])o1 | 0.173 | – |
| CN(C)c1ccc(/C=C(/NC(=O)c2ccccc2)C(=O)N/N=C/c2ccc([N+](=O)[O-])c(O)c2)cc1 | 9.79 | – |
| Cc1ccccc1NC(NC(=O)OCCn1c([N+](=O)[O-])cnc1C)C(Cl)(Cl)Cl (stereo unspecified) | 15.1 | – |
| COc1cc(/C=C/c2onc(C)c2[N+](=O)[O-])cc(OC)c1OC | 0.264 | – |
| O=C1NC(=S)S/C1=C\C=C\c1ccc([N+](=O)[O-])o1 | – | 3.29 µM (active) |
| Brc1ccc(CNc2nc3ccccc3n2CCN2CCCCC2)cc1 | 12.6 | – |
| CCc1cc(=O)oc2cc(C)cc(OCC(=O)NC3CCN(Cc4ccccc4)CC3)c12 | 4.04 | – |
| O=C(Nc1ccc2c(c1)nc1n2CCSC1)c1ccco1 | – | 2.33 µM (active) |
| O=[N+]([O-])c1ccc(CSc2nnc(-c3cnccn3)o2)cc1 | -9 | – |
| COC(=O)c1sc(NC(=O)COc2cccnc2[N+](=O)[O-])c(C(=O)OC)c1C | 0.168 | – |
| Cc1cccc(N2CCN(C(=S)Nc3ccc4nc(N5CCN(C)CC5)cc(C)c4c3)CC2C)c1 (stereo unspecified) | – | 18.5 µM (active) |
| COc1cc(SC)ccc1C(=O)Nc1nc2ccccc2[nH]1 | – | 2.07 µM (active) |
| Cc1ncc([N+](=O)[O-])n1CCOC(=O)NC(NCc1ccccc1)C(Cl)(Cl)Cl (stereo unspecified) | 6.73 | – |
| COc1ccc(C(=S)NC2CCCCC2)cc1 | 8.79 | – |
| CCN(CC)S(=O)(=O)c1cccc(N=Nc2c(O)c3ccccc3oc2=O)c1 | 3.89 | – |
| O=c1[nH]cnc2ccc([N+](=O)[O-])cc12 | 17.7 | – |
| Cc1ccc(CN=c2c([N+](=O)[O-])nn(-c3cccc(Cl)c3)n2O)cc1 | 20.9 | – |
| O=C(O)C=C(Br)Br | 23.8 | – |
